# Assay outcomes deposited in PubChem by several laboratories.
# Compounds with a hit are over-represented: about 4.4% of the library has one in this group of screens.
# SKKanGAS inh – S. pyogenes SKKanGAS growth inhibitors in kanamycin, primary screen, streptokinase expression inhibitor project, SKKanGAS strain, BacTiter-Glo luminescence; 1.3% of 300,000 active; inhibition, % at 7.5 µM; 6 h; AID 1662, 2009;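 active = mean replicate score, as percent of positive control median, at least 50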;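 also: strain carries kanamycin resistance gene driven by streptokinase promoter and grows in 40 µg/ml kanamycin; loss of luminescence reflects streptokinase promoter inhibition or plain growth inhibition; 0% = median of DMSO wells and 100% = positive control at its reference dose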
# TIM10 inh – growth inhibitors of isogenic TIM10 control yeast, primary screen, counter-screen for tim10-1 yeast inhibitor project, luminescence, uHTS | S. cerevisiae TIM10 strain growth, BacTiter-Glo luminescence, 24 h | inhibition, % at 10 µM | 1.4% of 330,000 active | AID 463195, 2010;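 active = inhibition of 40% or more at the single tested concentration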;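 also: wild-type TIM10 isogenic control strain grown at permissive 25 °C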
# tim23-1 inh – growth inhibitors of tim23-1 mutant yeast, primary screen, luminescence, uHTS; S. cerevisiae tim23-1 growth, BacTiter-Glo luminescence, 24 h; inhibition, % at 20 µM; 1.3% of 330,000 active; AID 463212, 2010;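 active = growth inhibition of the mutant yeast at or above 50%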;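 also: temperature-sensitive mutant grown at 25 °C; plate controls were DMSO-treated mutant yeast for no effect and medium wells lacking yeast for full effect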
# PfHsp90 yeast 2 – growth inhibition of PfHsp90-expressing yeast, primary screen, antimalarial PfHsp90 inhibitor project, S. cerevisiae, BacTiter-Glo luminescence, single point, set 2; BacTiter-Glo ATP, 48 h; yeast lacking PDR1 and PDR3 efflux regulators; inhibition, % at 9.4 µM; 0.32% of 310,000 active; AID 504621, 2011;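 active = every replicate shows inhibition above about 80%, whatever the replicate mean, limit read from the data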;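 also: 0% = DMSO neutral controls and 100% = 20 µM radicicol positive controls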
# tim10-1 inh – growth inhibitors of tim10-1 mutant yeast, primary screen, luminescence, uHTS | S. cerevisiae tim10-1 ts strain growth, BacTiter-Glo, 24 h | inhibition, % at 20 µM | 2.2% of 330,000 active;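 active = inhibition of at least 40%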;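 also: mutant grown at 25 °C; 0% = DMSO wells with yeast and 100% = wells holding no yeast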
# tim10 confirm – growth inhibitors of wild-type TIM10 yeast, confirmation, counter-screen for tim10-1 synthetic lethality project, single concentration, luminescence, S. cerevisiae | shares compounds with TIM10 inh | S. cerevisiae tim10 strain growth, BacTiter-Glo luminescence, 24 h | 63% of 4,600 active | inhibition, % at 10 µM;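 active = inhibition of yeast growth at or above a set limit in either of two replicates at 10 µM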;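 also: this counterscreen used the strain with wild-type TIM10; 0% = yeast with DMSO and 100% = medium wells lacking yeast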
# * marks the source's active call; other numbers are inactive results; nt = no result given.
SMILES,SKKanGAS inh,TIM10 inh,tim23-1 inh,PfHsp90 yeast 2,tim10-1 inh,tim10 confirm
O=S(Cc1ccc(Br)cc1)Cc1nnc(SCc2c(Cl)cccc2Cl)n1-c1ccccc1 (stereo unspecified),4,41*,42,9,26,23
Cc1cc2occ(CC(=O)NC3=NCCS3)c2cc1C(C)C,65*,40*,4,6,33,37*
Cc1ccc(C(=O)Nc2ccccc2C(=O)N2CC3(C)CC2CC(C)(C)C3)cc1 (stereo unspecified),-1,44*,31,-92,33,24
Cc1cc(Cl)ccc1OCC(=O)N(Cc1cccs1)C1CCS(=O)(=O)C1 (stereo unspecified),8,10,18,11,31,nt
COc1ccc(-c2cc3ccccc3n2CC(O)Cn2nc(C)cc2C)cc1 (stereo unspecified),9,41*,35,-10,32,35*
CCCn1c(N)c(N(CCOC)C(=O)c2cc(S(=O)(=O)N3CCCCCC3)ccc2OC)c(=O)[nH]c1=O,18,5,-7,-2,-23,nt
COc1ccc(-c2[nH]ncc2Oc2ccccc2OC)c(O)c1,-2,52*,46,nt,31,29
Cc1ccc(Cl)cc1N1CCN(C(=O)c2ccc3nc[nH]c3c2)CC1,-3,48*,40,-6,31,37*
Cc1cc(C)c(NC(=S)NCCCSC2CCCCC2)c(C)c1,9,42*,18,-8,35,27
Cc1cc(-c2ccccc2)nc(N/N=C/c2ccco2)n1,-1,45*,42,nt,39,37*
CCNC(COC(=O)c1ccc([N+](=O)[O-])cc1)C1CCCCC1 (stereo unspecified),nt,nt,nt,4,nt,nt
CC(C)(C)c1ccc(C(=O)NCCC(=O)Nc2cc(Cl)ccc2N2CCOCC2)cc1,nt,24,30,nt,27,nt
Fc1ccc(NC(=S)NN=C2CCCCCC2)cc1,-3,45*,31,1,34,21
CCCn1c(N)c(C(=O)CN(C)CC(=O)Nc2c(C)cc(C)cc2C)c(=O)[nH]c1=O,nt,2,16,44,12,nt
CC(C)Oc1ccc2ccccc2c1CNC[C@H]1O[C@@H](n2cnc(C(N)=O)n2)[C@H](O)[C@@H]1O,nt,nt,nt,-6,nt,nt
COc1ccc(Cc2nc(C(=O)Nc3ccc(Cl)cc3)cs2)cc1,9,47*,24,17,27,37*
O=C(N=C1c2ccccc2CN1c1ccc(F)c(F)c1)c1cccnc1,nt,49*,42,0,33,13
COc1ccc(NC(C)C(=O)Nc2cccc(S(=O)(=O)N3CCOCC3)c2)cc1OC (stereo unspecified),nt,3,-4,2,-14,nt
O=C(Nc1ccc2snnc2c1)N1CCSCC1,0,0,14,nt,0,nt
CC(C)CCOP(=O)(c1ccc(N(C)C)cc1)C(O)c1ccccc1F (stereo unspecified),-5,50*,29,3,32,41*
CCN(CC)c1ccc(C(=S)NC2CCCCC2)cc1,0,46*,24,-1,32,28
CCc1c(-c2ccccc2)nc2sc3c(c2c1N)CCCC3,15,45*,35,12,38,49*
COc1ccccc1-c1c(C)nn2c(N3CCC(C)CC3)cc(C)nc12,-7,40*,48,6,38,47*
CCCCOc1ccc(C(=S)N2CCC(C(N)=O)CC2)cc1,-13,19,11,19,13,nt
O=C(C1CCCN(S(=O)(=O)c2ccccc2[N+](=O)[O-])C1)N1CCCC1 (stereo unspecified),5,6,8,-10,12,nt
SMILES,SKKanGAS inh,TIM10 inh,tim23-1 inh,PfHsp90 yeast 2,tim10-1 inh,tim10 confirm
Cc1cccc(NC(=S)N=Nc2c(O)[nH]c3ccccc23)c1,97*,41*,38,-51,34,37*
COc1ccc(C/C(N)=N/OC(=O)c2ccc(Cl)cc2)cc1,0,49*,43,7,40,59*
CCc1ccc(C(=O)C(C)OC(=O)c2nn(C)c(=O)c3ccccc23)cc1 (stereo unspecified),13,12,9,5,21,nt
C/C(CCC(C)C)=N\Nc1ccc(S(N)(=O)=O)cc1[N+](=O)[O-],13,75*,34,18,15,26
CC(=O)OCCCN1C(=O)c2cccc3cc(Br)cc(c23)C1=O,-2,61*,22,nt,-9,1
CCNC(=O)C(=O)NCC1CCCN1S(=O)(=O)c1cccs1 (stereo unspecified),-2,4,14,nt,10,nt
CSc1nc(-c2ccccc2)nn1C(=O)c1ccc(Cl)cc1,6,49*,37,2,30,-24
C=CC[C@]12CCc3sccc3C1N(c1ccc(C(=O)OCC)cc1)C2=O (stereo partly specified),nt,2,21,-6,1,nt
O=C(c1cn(-c2ccccc2)nc1-c1ccc(Br)cc1)N1CCOCC1,-5,50*,45,19,37,-10
CC(=O)c1c(C)[nH]c(C(=O)Nc2cccc(S(=O)(=O)N3CCCC3)c2)c1C,nt,6,16,nt,15,nt
ClC(Cl)c1nnc(-c2ccccc2)c(-c2c[nH]c3ccccc23)n1,11,15,23,-11,24,nt
CCOC(=O)C1CCN(C(=O)c2sc3ncnc(N4CCC(C)CC4)c3c2C)CC1,1,41*,28,22,35,16
COc1ccc(C)cc1N1CC(C(=O)Nc2ccccc2C(=O)NC2CC2)CC1=O (stereo unspecified),nt,-3,-5,15,3,nt
CCc1ccc(C(C)NC(=S)NC2CCCCC2)cc1 (stereo unspecified),7,16,26,29,28,nt
CCOc1cc(/C=N/NC(=O)COc2ccccc2C)ccc1OC(=O)c1cccs1,9,41*,32,-20,23,26
O=c1c2ccccc2n(Cc2cccc(F)c2)c(=O)n1C1CCCC1,30,25,33,10,35,nt
N/C(Cc1ccc(Cl)cc1)=N\OC(=O)c1cccc2ccccc12,1,75*,36,128*,10,76*
CCCn1c(=O)c(C(=O)N/N=C/c2ccccc2F)c(O)c2ccccc21,15,20,-18,nt,12,nt
CC(=O)c1ccc(S(=O)(=O)N(C)CC(=O)NCc2ccco2)cc1,nt,3,13,nt,8,nt
CN(C)C(CNC(=O)c1cc(S(=O)(=O)N(C)c2ccc(F)cc2)ccc1Cl)c1cccs1 (stereo unspecified),nt,nt,nt,23,nt,nt
COc1ccc(N2CCN(S(=O)(=O)c3c(C)nc4sccn4c3=O)CC2)cc1,-5,10,8,6,6,nt
O=C(COC(=O)Cc1c(F)cccc1Cl)NNC(=O)c1ccccc1,nt,10,3,4,8,nt
Cn1cc(Br)c(NC(=O)/C=C/C(=O)O)n1,-2,66*,17,-19,2,3
